# ERG Ets-DNA blk: inhibitors of human ERG Ets domain-DNA interaction; hit rate 0.028% among 370,000; Potency, µM (series often up to 76.9 µM), without a hit: top-dose FP activity, negative = inhibition, usual class: inhibitors; P11308; fluorescence polarization, His-ERG Ets domain / labelled DNA; AID 624246; active = well fitted inhibition curve with a large enough effect in the polarisation, with a control signal flat; inconclusive = small, poorly fitted or top-dose-only effect, or effect the other way, or a change in a side signal; inactive = no such curve, though single readings can be large or run the other way; the % refers to the polarisation;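 note: polarization taken with two DNA probes labelled with fluorescein and Texas red; potency is the fitted concentration of half-maximal effect; % of control where 0% means no effect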
#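 His-tagged ERG Ets domain (1 uM in the protein solution; 300mM KCl, 50mM Tris-HCl, 1mM EDTA, 1mM DTT, pH 7.5) received compound, then a probe mix of 5 nM fluorescein-DNA and 100nM Texas-615-DNA. Fluorescence polarization was read for both dyes.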
# D1 antagonist: antagonists of human D1 dopamine receptor. P21728. HEK293 TREx D1 cells, calcium flux, dopamine EC80; hits give low values. activity change, negative = inhibition, % at 10 µM. hit rate 3.2% among 360,000; in the data active = activity change below about -30%; note: % is set by controls: 0 for no effect and ±100 for the full control effect
#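 Tetracycline-induced HEK293 T-REx cells with force-coupled D1 receptor were loaded with a no-wash calcium dye. Compound was added after a 10 s baseline and read kinetically for 180 s; EC80 dopamine was then added and calcium flux followed another 180 s.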
# DRD3 antagonist: blocks the human D3 dopamine receptor; D3R cells, DiscoveRx beta-arrestin luminescence, antagonist mode; hits give low values; max response, negative = inhibition, %; hit rate 2.5% among 360,000; AID 652054; in the data active = max response below about -50%; inconclusive = no clear call, values can overlap the other calls; note: % is set by controls: 0 for no effect and ±100 for the full control effect
# Target sequence (P35462 whole entry, looked up): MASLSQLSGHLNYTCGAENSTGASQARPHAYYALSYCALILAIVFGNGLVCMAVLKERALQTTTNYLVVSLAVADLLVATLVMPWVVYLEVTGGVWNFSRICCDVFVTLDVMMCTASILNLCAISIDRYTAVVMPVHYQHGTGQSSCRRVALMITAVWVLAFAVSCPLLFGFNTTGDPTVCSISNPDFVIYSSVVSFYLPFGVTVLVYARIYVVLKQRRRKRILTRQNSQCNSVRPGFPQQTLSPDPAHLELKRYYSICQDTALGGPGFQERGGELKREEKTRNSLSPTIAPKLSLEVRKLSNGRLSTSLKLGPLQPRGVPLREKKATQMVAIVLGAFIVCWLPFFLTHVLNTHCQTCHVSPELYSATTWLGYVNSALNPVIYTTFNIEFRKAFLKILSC
#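 Cells expressing the human receptor were seeded at 1500 cells/well, incubated overnight at 37 degrees C in 5% CO2, then exposed to library compounds with dopamine controls for 90 minutes at 37 degrees C before luminescent detection.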
# D1 agonist: human D1 receptor agonism | HEK293 T-REx D1 cells, calcium flux, agonist mode | P21728 | activation, % at 2 µM | hit rate 1% among 360,000; in the data active = activation above about 30%; note: 0% is about no effect
#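 Agonism was scored from calcium flux recorded over 180 s (1 read/s) after pintool compound addition, following a 10-cycle baseline. Cells were inducible force-coupled HEK293 TREx D1, plated overnight at 30 C and loaded with no-wash calcium dye.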
# D3 ag: D3 dopamine receptor (human) agonism | D3R DiscoveRx beta-arrestin cells, luminescence, 90 min | hit rate 0.58% among 410,000 | AID 652048 | max activation, %; in the data active = max activation above about 30%; note: 0% is about no effect
#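 Agonist-mode cell screen: cells plated at 1500/well and incubated overnight at 37 °C, then exposed to library compounds for 90 min at 37 °C. Detection reagent was added for 30–60 min at room temperature, and luminescence was read.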
# D1 potentiator: potentiators of human D1 dopamine receptor; HEK293 TREx D1 cells, calcium flux, dopamine EC20 potentiation; hit rate 0.036% among 360,000; P21728; potentiation, % at 10 µM; in the data active = potentiation above about 30%; note: 0% is about no effect
# An asterisk follows results filed as active; ? = inconclusive; · = no result shown. Only some compounds are listed: those with a hit (about 6.1% of all), similar ones and a draw of the others.
SMILES,ERG Ets-DNA blk,D1 antagonist,DRD3 antagonist,D1 agonist,D3 ag,D1 potentiator
CCc1nc2ccccc2c(C(=O)OCC(=O)N(CCOC)c2c(N)n(Cc3ccccc3)c(=O)[nH]c2=O)c1C,2%,-1,-18,0,1,-5
COc1ccc(Cc2nnc(NC(=O)c3ccc(OC)c(OC)c3)s2)cc1OC,-1%,-19,7,4,42*,-4
Fc1ccc(-c2cc(-c3ccccc3)c3c(n2)-c2ccccc2OC3)cc1,-4%,-11,·,-1,3,-3
Clc1ccc(SCc2cc(N3CCOCC3)nc(-c3ccccn3)n2)cc1,11%,34,-53*,0,-23,2
Cc1ccc2c(c1)N(C(=O)CCC(=O)N1CCCCC1)CCO2,-6%,-25,-14,-1,10,4
COc1cc(C(=O)Oc2ccccc2/C=N/NC(=O)c2ccc(C)cc2)cc(OC)c1OC,11%,10,4,13,-14,-1
Cc1ccc(SCC(=O)NC2CC3CCC(C2)N3C)cc1 (stereo not given),5%,-19,17,4,0,6
COc1ccc(-c2noc(COc3cc(C)ccc3C)n2)cc1OC,5%,5,·,47*,4,-2
CC1(C)O[C@@H]2[C@H](O1)[C@@H](COS(=O)(=O)O)O[C@H]2n1cnc2c(N)ncnc21,·,-31*,·,3,·,-4
Cn1cc(CNCC2CCCO2)c(-c2ccc(Oc3ccccc3)cc2)n1 (stereo not given),9%,-23,-11,46*,-11,-3
COc1ccc(/C=C/C(=O)NC(=S)N2CCN(c3ccccn3)CC2)cc1OC,-6%,-3,0,2,-7,-10
COc1ccccc1NC(=O)c1ccc(NC(=O)COC(=O)C2CC2C)cc1 (stereo not given),3%,-43*,11,0,-6,-7
Cc1nc(C(=O)NCc2ccccc2)sc1C1(C)CC(c2ccccc2)=NO1 (stereo not given),-3%,30,-50*,39*,-18,-8
O=C(Nc1ccc(Cl)c(Cl)c1)C1CCN(C(=O)c2ccco2)CC1,-1%,2,-81*,41*,-13,-18
CS(=O)(=O)N(Cc1ccccc1)c1ccc(C(=O)Nc2cccnc2)cc1,·,-2,-20,5,-4,-7
Cc1ccc(C(=O)/C=C\NCc2ccccc2)cc1,7%,17,6,4,8,0
Cc1ccc(NC(=O)C(=O)NCCc2csc3nc(-c4ccccc4C)nn23)cc1Cl,-15%,4,·,1,6,-1
COCCNC(=O)c1ccc(CS(=O)(=O)c2ccccc2)o1,9%,7,2,4,4,0
O=C(Nc1ccc(C(F)(F)F)cc1)c1ccccc1Br,0%,-38*,2,4,4,-7
COc1ccc2c(=O)c(Oc3ccc(C(=O)O)cc3)c(C(F)(F)F)oc2c1,-5%,-30*,4,3,0,-7
CCOc1cccc(-c2c(C(=O)N/N=C/c3ccsc3)nnn2-c2nonc2N)c1,-2%,45,-22,72*,7,30
Cc1ccc(C)c(S(=O)(=O)NCc2ccc(C(=O)N3CCC(Cc4ccccc4)CC3)cc2)c1,1%,-10,-8,2,4,-5
O=C(Nc1ccc(Oc2cccnc2)cc1)c1ccc([N+](=O)[O-])cc1,5%,-31*,-10,37*,2,-9
O=C1CC(N2CCN(Cc3ccccc3)CC2)C(=O)N1 (stereo not given),7%,-8,9,0,0,-9
CCc1ccc(C2CC(=O)Nc3c2c(=O)n(C)c2ncnn32)cc1 (stereo not given),-4%,-39*,·,1,-12,-6
O=C(O)CN1C(=O)/C(=C\c2ccccc2OCc2ccc(Cl)cc2Cl)SC1=S,12%,8,4,35*,-7,-12
CCc1ccc2occ(CC(=O)N(Cc3ccc(N(C)C)cc3)C3CCS(=O)(=O)C3)c2c1 (stereo not given),0%,5,·,-2,0,6
